Screening results from PubChem.
Mito fusion yeast – blocks mitochondrial division or promotes mitochondrial fusion | 0.23% of 320,000 active | Potency, µM (doses to about 46.1 µM), most hits filed as activators | S. cerevisiae fusion-defective mutant growth rescue, CellTiterGlo 48 h; also: nearly all actives have a fitted effect of over 45% in size
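Yeast fusion mutant, YPEG (non-fermentable carbon), compound, 48 h at 37C non-permissive; CellTiterGlo added, 10 min RT, luminescence read. Rescued growth = division inhibition.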
RORgamma inh – inhibitors of mouse ROR gamma transcriptional activity; Potency, µM (highest dose often 53.6 µM), usual class: inhibitors; 5.4% of 310,000 active; P51450; Drosophila S2 Gal4-RORgamma UAS-luciferase reporter, 20 h; also: nearly all actives have a fitted effect of over 60% in size
Target sequence (P51450 whole entry, looked up, the tested form may be a part): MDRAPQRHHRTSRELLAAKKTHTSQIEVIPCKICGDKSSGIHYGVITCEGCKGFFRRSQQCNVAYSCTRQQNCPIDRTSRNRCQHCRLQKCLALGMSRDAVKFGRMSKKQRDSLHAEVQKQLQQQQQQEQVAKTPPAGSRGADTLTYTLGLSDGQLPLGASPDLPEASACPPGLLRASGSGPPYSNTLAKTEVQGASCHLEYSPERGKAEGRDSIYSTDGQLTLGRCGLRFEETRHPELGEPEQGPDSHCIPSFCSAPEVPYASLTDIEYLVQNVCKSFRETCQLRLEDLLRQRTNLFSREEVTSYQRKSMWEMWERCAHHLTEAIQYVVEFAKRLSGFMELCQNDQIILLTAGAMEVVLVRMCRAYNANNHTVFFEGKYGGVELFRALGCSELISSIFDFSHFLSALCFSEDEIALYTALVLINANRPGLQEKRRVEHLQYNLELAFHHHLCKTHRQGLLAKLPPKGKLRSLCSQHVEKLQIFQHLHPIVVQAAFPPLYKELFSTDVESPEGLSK
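Luciferase reporter read in Schneider cells carrying Gal4-RORγ (mouse) and UAS-Photinus luciferase; cells given compound 1 h before 700 uM copper sulfate induction, then incubated 20 h at ambient temperature.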
BCR signal inh – inhibitors of chronic active B-cell receptor signaling; ABC-DLBCL IkBa-CBG/CBR reporter, luminescence ratio, 4 h; 0.05% of 340,000 active; Potency, µM (doses to about 46.1 µM), usual class: inhibitors; active = well fitted inhibition curve with a large enough effect in the signal ratio, with a control signal flat, not every such curve was filed as active; inconclusive = small, poorly fitted or top-dose-only effect, or effect the other way, or a change in a side signal; the % refers to the signal ratio
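Doxycycline induced both beetle luciferases in TMD8 lymphoma cells; IKK-driven degradation limits the IkappaBalpha-fused green signal, while red luminescence normalises for cell number and nonspecific effects. Compounds tested up to 46 uM, 4 hrs.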
Gal4-VP16 FLuc – counter-screen for ROR gamma inhibitors: Gal4-VP16 reporter; 3.5% of 310,000 active; AID 2546; Drosophila S2 Gal4-VP16 UAS-luciferase, luminescence, 20 h; Potency, µM (highest dose often 53.6 µM), most hits filed as inhibitors;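 also: Gal4-VP16 expression switched on by copper sulfate through the metallothionein promoter; nearly all actives have a fitted effect of over 50% in size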
Integrin act MD – integrin-mediated muscular dystrophy alleviation activation; AID 624291; alpha7betagal myoblasts, beta-gal FDG fluorescence, 48 h; Potency, µM (highest dose often 38.3 µM), most hits filed as activators; 0.064% of 350,000 active; also: nearly all actives have a fitted effect of over 60% in size
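alpha7betagal+/- myoblasts (passage 13, 250/well) treated 48 h at 37C with compounds at 1:260 dilution of DMSO stock. Lysed, then beta-galactosidase activity read as FDG fluorescence (ex 480/em 540) after 30 min, with pre-read for autofluorescence.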
uPA surface inh – inhibitors of cell surface uPA generation; cell surface uPA generation assay, qHTS; Potency, µM (titrated, usually from 38.3 µM), most hits filed as inhibitors; 0.31% of 330,000 active; AID 540303; active = well fitted inhibition curve with a large enough effect; inconclusive = small, poorly fitted or top-dose-only effect; inactive = no such curve, though single readings can be large or run the other way; tested in mouse RAW 264.7 cells; also: nearly all actives have a fitted effect of over 55% in size
Of the large screens only hits and unclear results are named; the others gave an inactive call. In the library only some 5.5% were active in any assay of this set; here they are far more common. Unless noted, calls follow the shape of the dose curve; as a rule, active = well fitted curve in the direction sought with a large enough effect; inconclusive = small, poorly fitted or top-dose-only effect, or another doubt; inactive = no such curve, though single readings can be large; an effect the other way counts as inactive or inconclusive.

CC1NC(=O)c2cccnc2-n2c1nc1cc(F)c(F)cc1c2=O (stereo not given)	none (no result: Mito fusion yeast, RORgamma inh, BCR signal inh, Gal4-VP16 FLuc, uPA surface inh)
O=c1c(Cl)c(N2CCCCC2)cnn1-c1nc2ccccc2[nH]1	RORgamma inh 0.89µM, BCR signal inh inconclusive, Gal4-VP16 FLuc 1.3µM
CCN1CCCc2cc(CN(CCN3CCOCC3)C(=S)Nc3cc(F)cc(F)c3)ccc21	RORgamma inh 7.1µM, BCR signal inh inconclusive
COc1ccc(OCC(=O)NNC(=S)NC(=O)C2CCCCC2)cc1	RORgamma inh 14.1µM (no result: Integrin act MD, uPA surface inh)
COC(=O)NC(c1ccc2ccccc2c1)C(C(C)=O)C(=O)OC (stereo not given)	none (no result: Mito fusion yeast, BCR signal inh, Integrin act MD, uPA surface inh)
CCc1nnc(NC(=O)COc2ccccc2[N+](=O)[O-])s1	BCR signal inh inconclusive
CCN(CC)C(=O)c1cccc(NC(=O)c2cc(C3CC3)nc3c2cnn3C(C)C)c1	BCR signal inh inconclusive (no result: RORgamma inh, Gal4-VP16 FLuc)
CCCCC[C@H](O)/C=C/[C@H]1OC(O)C[C@H](O)[C@@H]1C/C=C\CCCC(=O)O (stereo not given in full)	none (no result: Mito fusion yeast, BCR signal inh, Integrin act MD, uPA surface inh)
CC(c1ccccc1)N1C(=O)/C(=C/c2ccncc2)SC1=S (stereo not given)	RORgamma inh inconclusive, BCR signal inh inconclusive, Gal4-VP16 FLuc 16µM, uPA surface inh inconclusive
O=c1c2cc(N3CCOCC3)ccc2[nH]c(=S)n1CCN1CCCC1	BCR signal inh inconclusive (no result: uPA surface inh)
O=C(NC(=S)Nc1nc(-c2ccc(Br)cc2)cs1)c1cccnc1	RORgamma inh 1.1µM, BCR signal inh inconclusive, Gal4-VP16 FLuc inconclusive
NCC(=O)N[C@@H](CCCN=C(N)N)C(=O)NCC(=O)N[C@@H](CCC(=O)O)C(=O)N[C@@H](CO)C(=O)O	none (no result: Mito fusion yeast, BCR signal inh, Integrin act MD, uPA surface inh)
O=C(/C=C/c1ccco1)NCC1COc2ccccc2O1 (stereo not given)	Gal4-VP16 FLuc 11µM
CCS(=O)(=O)Nc1ccc(C2=NN(C(=O)c3ccco3)C(c3ccc(C)cc3)C2)cc1 (stereo not given)	BCR signal inh inconclusive, Gal4-VP16 FLuc 17.8µM (no result: uPA surface inh)
CC(=O)Oc1ccc(N(C(C)=O)S(=O)(=O)c2ccccc2)c2ccccc12	none (no result: Mito fusion yeast, RORgamma inh, BCR signal inh, Gal4-VP16 FLuc, uPA surface inh)
COc1ccccc1N(C)S(=O)(=O)c1ccc(C(=O)N(C)Cc2ccc(OC(F)F)cc2)cc1	none (no result: RORgamma inh, Gal4-VP16 FLuc)
Cc1ccccc1C(=O)NC(=S)Nc1ccccc1[N+](=O)[O-]	RORgamma inh 6.3µM, Gal4-VP16 FLuc inconclusive
Cc1ccc(Cn2c(=S)[nH]c3ccc(N4CCOCC4)cc3c2=O)o1	RORgamma inh 3.16µM, BCR signal inh inconclusive, Gal4-VP16 FLuc 3.98µM
CCC1(CC)NC(=O)N(CC(=O)N2N=C(c3ccc(Cl)cc3)CC2c2ccco2)C1=O (stereo not given)	BCR signal inh inconclusive
CN1C(=O)C(CC(=O)O)S/C1=N\N=C\c1ccc(O)cc1O (stereo not given)	RORgamma inh inconclusive, Gal4-VP16 FLuc 20µM
O=C(c1cc(-c2ccc(Br)cc2)on1)N1CCCCCC1	BCR signal inh inconclusive, Gal4-VP16 FLuc inconclusive
CC1=CC(C)(C)NC(=S)N1c1ccc(C)c(C)c1	RORgamma inh 0.56µM, Gal4-VP16 FLuc 4.5µM
COc1ccc(-c2nc3nc(SC)nn3cc2C)cc1F	Gal4-VP16 FLuc 25.1µM
CC(=O)Nc1ccc(NC(=O)CNS(=O)(=O)c2ccc(C)cc2)cc1	RORgamma inh 10µM, Gal4-VP16 FLuc inconclusive
COc1ccccc1C/C(N)=N/OC(=O)c1cccc([N+](=O)[O-])c1C	BCR signal inh inconclusive, Gal4-VP16 FLuc 12.6µM
C/C(CCc1ccccc1)=N\NC(=S)NCCc1ccccc1	RORgamma inh 5µM, Gal4-VP16 FLuc 6.3µM
Cc1cc[n+](CC[n+]2ccc(C)cc2)cc1	none (no result: RORgamma inh, Gal4-VP16 FLuc)
CCN(CC)c1ccc(S(=O)(=O)N2CCOCC2)cc1NC(=O)CN1C(=O)NC2(CCC(C)CC2)C1=O (stereo not given)	none (no result: RORgamma inh, Gal4-VP16 FLuc)
COC(=O)C(O)C1C(C)(C)C(OC(C)=O)C2CC3=C4CC(=O)OC(c5ccoc5)[C@]4(C)CCC3[C@@]1(C)C2=O (stereo not given in full)	RORgamma inh 13µM (no result: Mito fusion yeast, BCR signal inh, Integrin act MD, uPA surface inh)
O=C(c1ccc2c(=O)n3c(nc2c1)CCCCC3)N1CCN(c2ccc([N+](=O)[O-])cc2)CC1	none
Cc1ccc(NC(=O)CNCC2CCCCC2)cc1S(=O)(=O)N(C)C	Integrin act MD inconclusive
CCC(=O)NC(=S)Nc1cccc(NC(=O)CC)c1	none
O=C(O)c1ccccc1NS(=O)(=O)c1ccc2ccccc2c1	none
